Source: article PMC4336329 (PLoS ONE, 2015)
Among all 310,000 compounds or so, about 14,000 (4.5%) showed an effect of 50% or more. Effects have a minus sign here. For the sample, strong results were picked, then their nearest neighbours and some compounds at random.

These compounds were tested against human ether-à-go-go-related gene (hERG) potassium channel (human, UniProt Q12809) (assay: primary screen, population patch clamp on CHO cells stably expressing hERG; higher = less effect of the substance).
human ether-à-go-go-related gene (hERG) potassium channel, sequence (Q12809 whole entry, looked up): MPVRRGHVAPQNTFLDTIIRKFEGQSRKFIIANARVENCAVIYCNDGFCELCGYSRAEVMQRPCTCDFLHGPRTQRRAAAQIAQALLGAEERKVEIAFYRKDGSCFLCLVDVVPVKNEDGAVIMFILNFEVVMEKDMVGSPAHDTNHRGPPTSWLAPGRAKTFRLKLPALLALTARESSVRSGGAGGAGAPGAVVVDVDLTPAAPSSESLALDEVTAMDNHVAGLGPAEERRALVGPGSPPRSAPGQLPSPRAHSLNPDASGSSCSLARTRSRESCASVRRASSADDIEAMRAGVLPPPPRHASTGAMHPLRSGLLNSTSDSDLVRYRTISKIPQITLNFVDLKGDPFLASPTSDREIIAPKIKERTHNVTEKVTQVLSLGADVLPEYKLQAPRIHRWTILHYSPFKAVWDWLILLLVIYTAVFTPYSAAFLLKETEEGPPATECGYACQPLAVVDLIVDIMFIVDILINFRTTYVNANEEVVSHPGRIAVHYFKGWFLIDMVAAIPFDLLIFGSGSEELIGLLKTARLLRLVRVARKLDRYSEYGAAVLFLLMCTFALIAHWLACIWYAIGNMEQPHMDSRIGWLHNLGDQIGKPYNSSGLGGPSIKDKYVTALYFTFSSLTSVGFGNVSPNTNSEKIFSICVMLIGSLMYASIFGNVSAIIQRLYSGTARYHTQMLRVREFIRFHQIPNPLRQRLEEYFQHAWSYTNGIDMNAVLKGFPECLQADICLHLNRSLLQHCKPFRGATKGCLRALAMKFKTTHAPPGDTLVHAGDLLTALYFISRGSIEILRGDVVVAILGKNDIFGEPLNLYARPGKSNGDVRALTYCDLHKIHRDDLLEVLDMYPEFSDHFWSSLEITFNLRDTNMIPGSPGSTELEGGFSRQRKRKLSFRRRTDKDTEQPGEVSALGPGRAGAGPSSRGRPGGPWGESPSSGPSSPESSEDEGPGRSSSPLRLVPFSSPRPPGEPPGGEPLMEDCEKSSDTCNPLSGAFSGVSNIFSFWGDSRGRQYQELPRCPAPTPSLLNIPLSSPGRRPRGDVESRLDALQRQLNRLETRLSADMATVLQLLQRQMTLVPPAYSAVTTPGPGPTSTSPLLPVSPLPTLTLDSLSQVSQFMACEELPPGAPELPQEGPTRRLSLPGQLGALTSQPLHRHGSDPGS
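Note: peak tail current of the secondary pulse compared with the same well before compound.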

SMILES | hERG current change (%, negative = inhibition) at 10uM [%]
Cc1cccc(OCC(=O)OCC(=O)c2c(N)n(C)c(=O)n(C)c2=O)c1C | -1.84
C=CCn1c(=O)/c(=C/c2ccc(F)cc2)s/c1=C(\C#N)c1nnc2n1CCCCC2 | -59.9
CN(C)CCOc1ccccc1C(C)(C)C.O=C(O)C(=O)O | 5.47
Cc1c(Cl)cccc1-n1c(SCC(=O)N(C)Cc2ccccc2)nnc1-c1ccncc1 | -49.5
COc1ccc(N2CCN(CC(O)COc3ccc(C)cc3C)CC2)cc1.Cl (stereo not drawn) | -67.8
CCCc1[nH]n(-c2ccc([N+](=O)[O-])cc2)c(=O)c1C(C)=NCc1ccncc1 | -52.4
Cn1cc(CN2CCCC(CO)(Cc3cccc(Cl)c3)C2)cn1 (stereo not drawn) | -17.1
COc1cccc(C2NC(=O)NC(C)=C2C(=O)Nc2ccc(C)cc2)c1OC (stereo not drawn) | -6.16
COc1ccccc1CCNC(=O)CCn1c(=O)c2cccn2c2ccc(F)cc21 | 5.9
O=C(NCCN1CCCCC1)Nc1ccc(F)c(Cl)c1 | -33.9
O=C(NCCC1=CCCCC1)C1CCCN(S(=O)(=O)c2ccc(F)cc2)C1 (stereo not drawn) | 19.6
C/C(=N\NC(=O)C1CC1)c1cccs1 | 9.16
CN1CCN(Cc2nc3ccccc3n2C)CC1 | -0.083
NS(=O)(=O)c1ccc(CCNC(=O)C2CCN(S(=O)(=O)c3cnc[nH]3)CC2)cc1 | -2.97
Br.COc1ccc(C(=O)CN2CCCCC2)cc1 | 7.07
COc1ccc(/C=N/n2c(=O)[nH]c3c([nH]c4ccc(Br)cc43)c2=O)cc1CN1CCOCC1 | 5.45
Cc1nc2nc(COc3ccccc3)[nH]n2c(=O)c1Cc1ccccc1 | 0.308
COC(=O)c1c(C)oc(C)c(C(=O)OC)c1=O | 5.25
CCOC(=O)N1CCN(Cc2nc3cc(NC(=O)c4cccs4)ccc3n2C)CC1 | -74.7
O=C(CN1C(=O)COc2ccccc21)NCCN1CCOCC1 | 11.3
CC(=O)c1ccc(NC(=O)CSc2nc(N3CCOCC3)nc(N3CCOCC3)n2)cc1 | -7.67
Cc1ccc(C(=O)N(C)c2ccc(OCC(=O)N3c4ccc(C)cc4C4CN(C)CCC43)cc2)cc1.Cl (stereo not drawn) | -25.5
COC(=O)c1[nH]c2cc(OC)ccc2c1NC(=O)CCN1CCN(c2cccc(C)c2C)CC1 | -16.4

SMILES | hERG current change (%, negative = inhibition) at 10uM [%]
COc1ccc(NC(=O)/C(=C/c2cccs2)NC(=O)c2ccco2)cc1 | -21.1
COc1cc(SC)ccc1C(=O)N1CCN(c2ccccc2OC)CC1 | -24.5
COc1ccc(OCC(=O)N/N=C(\C)c2ccc(-n3ccnc3)cc2)cc1 | -42.6
CCO/C=C1/C(=O)N(CC)c2ccccc21 | -8.33
Cc1occc1-c1nnc(SCC(=O)NCCc2ccccc2)o1 | -11.5
Nc1ccc(-c2ccc(N)c(C(=O)O)c2)cc1C(=O)O | 7.74
O=C(CCN1CCN(C/C=C/c2ccccc2)CC1)Nc1ccc(Cl)cc1 | -78.2
CC(C)N1CCc2c(sc(NC(=O)Cc3ccccc3)c2C(N)=O)C1.Cl | -11.5
Cc1cc(CCCCCCCCc2cc(C)cc(=O)o2)oc(=O)c1 | -2.63
CCN1CCN(Cc2c(O)ccc3c2O/C(=C\c2ccc(C)cc2)C3=O)CC1 | -35.7
Cc1cc(C)nc(N2CCC(C(=O)NCc3ccccc3)CC2)n1 | 3.44
CCCCCN(C(=O)NC(=O)NC(C)CC)S(C)(=O)=O (stereo not drawn) | 9.23
O=C(OCCCN=C1NS(=O)(=O)c2ccccc21)C1CC(=O)N(c2ccc(Cl)cc2)C1 (stereo not drawn) | -58.7
Cc1ccc(CNC(=O)C23CN(Cc4ccccc4)CC2C(c2cccc([N+](=O)[O-])c2)=NO3)cc1 (stereo not drawn) | -0.125
CC1CN(c2nc3c(c(=O)n(Cc4ccc(Cl)c(Cl)c4)c(=O)n3C)n2C)CC(C)O1 (stereo not drawn) | -35.7
CCN(CC)CC(O)Cn1c(-c2cccc(Cl)c2)nc2cc(C)c(C)cc21 (stereo not drawn) | -62.8
c1ccc2c(N3CCCCC3)nc(N3CCOCC3)nc2c1 | -33.7
Cc1ccc2c(c1)C1CN(C)CCC1N2C(=O)c1cccs1 (stereo not drawn) | -22
CSCC(=O)N1CCCC(CO)(CCCc2ccccc2)C1 (stereo not drawn) | -4.78
CN1CCC(N(C)C(=O)c2cc(-c3ccccc3Cl)nc3ccccc23)CC1.Cl | -84.3
CC(C)c1ccc(C(=O)NCCCN2CCOCC2)cc1 | -5.2
CCN(CC)C(=O)COc1ccc(-c2ccccc2)cc1 | -36
